Measurements reported in PubChem BioAssay (EPA / NIEHS).
Results filed as inconclusive are left out. Active and inactive are the calls of the source. Rule for the calls: active = hit-call score of the fitted dose curve at least 0.9, where 1 is the maximum; inconclusive = response in the unintended direction; inactive = score below 0.9.

These compounds were tested against human Phosphodiesterase 10 (PDE10), PDE10A (gene 10846) (UniProt Q9Y233) (assay: NVS_ENZ_hPDE10: NovaScreen (NVS) Enzymatic Assay for human Phosphodiesterase 10 (PDE10) (AID 2283195)).
Sequence of human Phosphodiesterase 10 (PDE10), PDE10A (gene 10846) (Q9Y233 whole entry, looked up): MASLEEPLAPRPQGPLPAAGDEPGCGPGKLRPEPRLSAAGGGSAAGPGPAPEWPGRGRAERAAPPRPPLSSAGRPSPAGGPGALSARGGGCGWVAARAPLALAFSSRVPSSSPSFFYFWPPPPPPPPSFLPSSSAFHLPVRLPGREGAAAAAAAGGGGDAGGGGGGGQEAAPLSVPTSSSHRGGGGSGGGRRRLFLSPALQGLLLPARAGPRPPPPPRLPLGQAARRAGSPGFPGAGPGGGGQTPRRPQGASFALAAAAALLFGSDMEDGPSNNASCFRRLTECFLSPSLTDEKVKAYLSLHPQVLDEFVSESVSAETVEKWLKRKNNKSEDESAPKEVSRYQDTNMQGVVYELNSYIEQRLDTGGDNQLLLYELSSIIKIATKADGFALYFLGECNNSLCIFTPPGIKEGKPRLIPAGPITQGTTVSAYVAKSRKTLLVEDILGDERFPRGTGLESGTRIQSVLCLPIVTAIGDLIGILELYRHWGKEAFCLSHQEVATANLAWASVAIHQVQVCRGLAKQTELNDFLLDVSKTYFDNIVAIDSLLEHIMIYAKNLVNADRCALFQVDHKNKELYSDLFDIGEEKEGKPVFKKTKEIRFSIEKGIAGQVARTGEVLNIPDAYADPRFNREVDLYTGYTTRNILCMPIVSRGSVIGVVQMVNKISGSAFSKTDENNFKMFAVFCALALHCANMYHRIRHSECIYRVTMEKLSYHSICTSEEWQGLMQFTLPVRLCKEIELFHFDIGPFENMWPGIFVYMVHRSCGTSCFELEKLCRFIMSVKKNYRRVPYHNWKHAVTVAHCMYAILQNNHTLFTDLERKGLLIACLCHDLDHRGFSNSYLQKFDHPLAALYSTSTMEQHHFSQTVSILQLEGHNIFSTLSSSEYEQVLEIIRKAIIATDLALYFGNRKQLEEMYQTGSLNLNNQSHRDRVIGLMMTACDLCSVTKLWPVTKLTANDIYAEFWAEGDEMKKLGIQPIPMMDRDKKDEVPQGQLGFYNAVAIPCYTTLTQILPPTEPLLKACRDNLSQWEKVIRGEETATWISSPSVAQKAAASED
In short: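 Recombinant human PDE10 with fluorescent substrate, 1 h, product separated by electrophoretic mobility shift. Loss of enzyme activity fitted against DMSO; initial screen 25 uM in duplicate, actives run to 50 uM maximum.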

Row | Structure (SMILES) | outcome | AC50
1 | c1ccc2sc(SNC3CCCCC3)nc2c1 | inactive | 
2 | Oc1ccc(Cc2ccc(O)cc2)cc1 | inactive | 
3 | O=c1oc2ccccc2c(O)c1C(CC(O)c1ccc(-c2ccc(Br)cc2)cc1)c1ccccc1 (stereo not given) | inactive | 
4 | CCOP(=O)(OCC)SCCSCC | inactive | 
5 | O=[N+]([O-])c1ccc(Nc2ccccc2)cc1 | inactive | 
6 | CCCCOP(=O)(CCCC)OCCCC | inactive | 
7 | CC(C)(C)c1ccc(CCOc2ncnc3ccccc23)cc1 | inactive | 
8 | Nc1ccc(N)cc1 |  | 2.5 µM (active)
9 | CC(C)[N+](=O)[O-] | inactive | 
10 | CN(CCCC(O)c1cccnc1)N=O (stereo not given) |  | 35.5 µM (active)
11 | N#Cc1ccccc1Cl | inactive | 
12 | CC1CC(=O)O1 (stereo not given) | inactive | 

Each compound was assayed against human Phosphoinositide 3-kinase alpha (PI3Ka), PIK3CA (gene 5290) (UniProt P42336) (assay: NVS_ENZ_hPI3Ka: NovaScreen (NVS) Enzymatic Assay for human Phosphoinositide 3-kinase alpha (PI3Ka) (AID 2283196)).
Sequence of human Phosphoinositide 3-kinase alpha (PI3Ka), PIK3CA (gene 5290) (P42336 whole entry, looked up): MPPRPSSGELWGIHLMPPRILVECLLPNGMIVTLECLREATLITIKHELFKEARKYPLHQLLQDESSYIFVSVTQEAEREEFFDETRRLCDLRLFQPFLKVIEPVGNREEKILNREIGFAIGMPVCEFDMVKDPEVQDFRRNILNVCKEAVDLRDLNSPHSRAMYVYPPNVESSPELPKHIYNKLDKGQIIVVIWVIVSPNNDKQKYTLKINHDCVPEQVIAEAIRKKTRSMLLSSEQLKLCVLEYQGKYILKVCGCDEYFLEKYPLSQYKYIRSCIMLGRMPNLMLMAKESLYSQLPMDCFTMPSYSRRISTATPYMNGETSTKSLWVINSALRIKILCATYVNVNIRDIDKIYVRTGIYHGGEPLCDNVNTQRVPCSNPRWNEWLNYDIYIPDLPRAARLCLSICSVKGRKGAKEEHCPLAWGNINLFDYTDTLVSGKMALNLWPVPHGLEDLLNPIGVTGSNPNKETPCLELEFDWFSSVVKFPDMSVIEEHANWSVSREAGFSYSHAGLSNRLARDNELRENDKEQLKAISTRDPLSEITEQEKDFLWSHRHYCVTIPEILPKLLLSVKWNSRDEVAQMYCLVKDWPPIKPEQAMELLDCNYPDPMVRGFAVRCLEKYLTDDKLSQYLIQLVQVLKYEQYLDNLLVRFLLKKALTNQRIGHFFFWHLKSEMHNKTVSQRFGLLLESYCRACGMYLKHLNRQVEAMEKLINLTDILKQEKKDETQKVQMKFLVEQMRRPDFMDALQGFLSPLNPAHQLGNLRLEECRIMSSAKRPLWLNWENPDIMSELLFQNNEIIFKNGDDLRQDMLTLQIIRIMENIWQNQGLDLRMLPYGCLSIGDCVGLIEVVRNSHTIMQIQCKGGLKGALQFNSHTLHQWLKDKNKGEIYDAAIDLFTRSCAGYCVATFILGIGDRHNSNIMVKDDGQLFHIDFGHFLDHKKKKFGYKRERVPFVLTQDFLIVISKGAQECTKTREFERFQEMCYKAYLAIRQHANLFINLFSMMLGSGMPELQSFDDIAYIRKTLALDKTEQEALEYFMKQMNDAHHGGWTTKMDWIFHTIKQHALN
In short: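 Fluorescence/mobility-shift readout of substrate conversion by recombinant enzyme, 1 h post-dosing. Primary screen in duplicate at 25 uM; actives (e.g. ≥30% inhibition) retested in singleton concentration-response, top concentration 50 uM.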

Row | Structure (SMILES) | outcome | AC50
13 | Nc1nc(N)nc(Cl)n1 | inactive | 
14 | Oc1ccc(Cc2ccc(O)cc2)cc1 | inactive | 
15 | CCC(C)(C#N)N=NC(C)(C#N)CC (stereo not given) | inactive | 
16 | C=CC(=O)NC(C)(C)CC(C)=O | inactive | 
17 | O=c1oc2ccccc2c(O)c1C(CC(O)c1ccc(-c2ccc(Br)cc2)cc1)c1ccccc1 (stereo not given) |  | 5.19 µM (active)
18 | O=[N+]([O-])c1ccc(Nc2ccccc2)cc1 | inactive | 
19 | CCOC(=O)CCN(SN(C)C(=O)Oc1cccc2c1OC(C)(C)C2)C(C)C | inactive | 
20 | Cc1cc(C(C)(C)c2ccc(O)c(C)c2)ccc1O |  | 5.25 µM (active)
21 | CC(C)[N+](=O)[O-] | inactive | 
22 | O=C(O)C1(c2ccc3c(c2)OC[C@H](Cc2ccc(-c4ccccc4)cc2)[C@H]3O)CCCC1 | inactive | 
23 | CC[N+](CC)(CC)CC | inactive | 
24 | Nc1c(Oc2ccccc2)cc(O)c2c1C(=O)c1ccccc1C2=O |  | 3.26 µM (active)
25 | C=CCCl | inactive | 
